In PubChem BioAssay (NCATS):
Results filed as inconclusive are left out. The source made the active and inactive calls. Calls follow the shape of the dose curve; as a rule, active = well fitted cell-killing curve with a large enough effect; inconclusive = small, poorly fitted or top-dose-only effect; inactive = no such curve, though single readings can be large or run the other way.

Test: qHTS of pediatric cancer cell lines to identify multiple opportunities for drug repurposing: Primary screen for A673 cells (AID 1347092); also: nearly all actives have a fitted effect of over 45% in size
Details: A673 Ewing sarcoma viability, CellTiter-Glo ATP luminescence, 48 h; series mostly up to 46 µM
Excerpt: Drug repurposing or repositioning has been offered as a strategy for drug development in oncology programs. This approach has special potential for childhood cancers and other rare or orphan diseases, where the expected return on new drug development has been a disincentive to pharmaceuticals. […] In this project we exploit the poly-pharmacology of drugs to discover new indications via phenotypic screening of a panel of 19 well-characterized cell lines derived from solid tumors seen in children and adolescents. The goal is to identify approved drugs with previously unrecognized anticancer properties that has the potential to reveal new mechanisms and biological processes involved in carcinogenesis or drug resistance. We employed a titration-based paradigm (quantitative high-throughput screening or qHTS), where all compounds were tested at multiple concentrations for their effect on cell viability. Concentration-response curves (CRCs) were derived directly from the primary screen, and both potency and efficacy values were used to identify compounds with robust bioactivity profiles. We screened the NIH Chemical Genomics Center (NCGC) Pharmaceutical Collection (NPC) and Mechanism Interrogation Plate (MIPE) small molecule collections of approved and investigational compounds against these cell lines; and measured metabolically active cells after 48 hours of compound treatment as a proxy for cell viability. […] Assay Submitter: Nathalia J. Martinez, National Center for Advancing Translational Sciences, National Institutes of Health, Rockville, MD, USA; email: natalia.martinez@nih.gov. Shen, M et al. Quantitative high-throughput phenotypic screening of pediatric cancer cell lines identifies multiple opportunities for drug repurposing. Oncotarget 2017 Dec 19;9(4):4758-4772. PMID 29435139.
The cells were obtained from University of North Carolina (UNC), Pediatric Preclinical Testing Program (PPT), and Coriell Institute (CI). qHTS cell viability assay: Cells were assayed in growth media at a density of 500-1,000 cells/well. Five microliters of cells were dispensed into 1,536-well, white, solid-bottom, TC-treated plates (Greiner Bio One) using a multidrop dispenser and incubated at 37 degrees C, 5% CO2, under a humidified atmosphere for 5 hours. Twenty-three nanoliters of compounds and controls (neutral control DMSO or positive control bortezomib at final concentration of 2.3 uM) were subsequently transferred by Kalypsys pintool. For primary screens, the MIPE collection was tested at 11-point dilutions (final concentrations range from 0.78 nM to 46 µM) and the NPC collection at 8-point dilutions (final concentrations range from 0.59 nM to 46 µM). Compounds tested in follow-up screens were assayed at 11-point dilutions. Cells were incubated for 48 hours, followed by addition of 3 uL of CellTiter-Glo (Promega). After a 15min incubation at room temperature, samples were analyzed for luminescence intensity using a ViewLux High-throughput CCD imager equipped with clear filters.
Potency is read from the fitted curve at half-maximal effect.

| SMILES | Potency |
| --- | --- |
| CN1CCCN(C(=O)c2cccc(-c3ccc(C=C4C(=O)Nc5ccc(Cl)cc54)o3)c2)CC1 | 18700 nM (active) |
| CCOc1cc2ncc(C#N)c(Nc3ccc(OCc4ccccn4)c(Cl)c3)c2cc1NC(=O)C=CCN(C)C | 74.3 nM (active) |
| Cc1ncc(-c2ccnc(Nc3ccc(S(C)(=O)=O)cc3)n2)n1C(C)C | 935 nM (active) |
| Cn1cnc2c(F)c(Nc3ccc(Br)cc3F)c(C(=O)NOCCO)cc21 | inactive |
| CCNC(=O)c1cc2c(-c3cc(OCCN4CCCC4)c(Cl)cc3Cl)nc(N)nc2s1 | 1180 nM (active) |
| Cc1cnc(Nc2ccc(CN3CCOCC3)cc2)nc1Nc1cccc(S(=O)(=O)NC(C)(C)C)c1 | 2960 nM (active) |
| NC[C@H]1O[C@H](O[C@H]2[C@@H](O)[C@@H](O[C@H]3O[C@H](CO)[C@@H](O)[C@H](N)[C@@H]3O)[C@H](N)C[C@@H]2N)[C@H](N)C[C@H]1O | inactive |
| FC(F)(F)c1ccc(Nc2nc3ccc(Oc4ccnc(-c5ncc(C(F)(F)F)[nH]5)c4)cc3[nH]2)cc1 | 14800 nM (active) |
| CC(N[C@H]1CCCC[C@H]1NC(=O)c1ccc(Cl)cc1)c1cccc2ccccc12 (stereo not given in full) | 743 nM (active) |
| COC[C@H](NC(=O)c1cnc(C)s1)C(=O)N[C@@H](COC)C(=O)N[C@@H](Cc1ccccc1)C(=O)[C@@]1(C)CO1 | 93.5 nM (active) |
| CCCCCCCCCCCCCCCC(=O)OC[C@@H](NC(=O)C(Cl)Cl)[C@H](O)c1ccc([N+](=O)[O-])cc1 | inactive |
| CC(=O)C1=C(O)C=C2Oc3c(C(C)=O)c(O)c(C)c(O)c3C2(C)C1=O (stereo not given) | 187 nM (active) |
| CCOc1cc2c(c(F)c1OCC)C(=N)N(CC(=O)c1cc(N3CCOCC3)c(OC)c(C(C)(C)C)c1)C2 | 9350 nM (active) |
| CCOC(=O)N1CCN([N+]([O-])=NOc2ccc([N+](=O)[O-])cc2C#N)CC1 | 1180 nM (active) |
| CC(C=CC=C(C)C=CC1=C(C)CCCC1(C)C)=CC=CC=C(C)C=CC=C(C)C=CC1=C(C)CCCC1(C)C | 5900 nM (active) |
| CC1(C)CC(O)CC(C)(C)N1[O] | inactive |
| N#Cc1c(NC(=O)c2cccc3ccccc23)sc2c1CCCC2 | 235 nM (active) |
| C[C@@]12C[C@@]3(O)O[C@@H](O1)[C@]1(COC(=O)c4ccccc4)[C@@H]3C[C@@]12O[C@@H]1O[C@H](CO)[C@@H](O)[C@H](O)[C@@H]1O | inactive |
| Cc1cc(-c2nnc3n2CCCCC3)c(C)n1-c1ccccc1 | inactive |
| C[C@H](CCC(=O)O)[C@H]1CC[C@H]2[C@@H]3[C@H](O)C[C@@H]4C[C@H](O)CC[C@]4(C)[C@@H]3CC[C@]12C | inactive |

| SMILES | Potency |
| --- | --- |
| Cc1ccc2nc(NCCN)c3ncc(C)n3c2c1 | 1870 nM (active) |
| CCNC(=O)Nc1ccc(-c2nc3c(c(N4CCOC[C@H]4C)n2)CCN(C2COC2)C3)cc1 | 1480 nM (active) |
| CC1(C)O[C@@H]2C[C@H]3[C@@H]4CCC5=CC(=O)C=C[C@]5(C)[C@@H]4[C@@H](O)C[C@]3(C)[C@]2(C(=O)CO)O1 | inactive |
| CC(=O)O[C@H]1C[C@@H]2CC[C@H]3[C@H]4C[C@H]([N+]5(C)CCCCC5)[C@@H](OC(C)=O)[C@@]4(C)CC[C@@H]3[C@@]2(C)C[C@H]1[N+]1(C)CCCCC1 | inactive |
| NC(=O)Nc1sc(-c2ccc(F)cc2)cc1C(N)=O | 590 nM (active) |
| CCC[C@H]1C[C@H](C(=O)N[C@@H]([C@@H]2O[C@@H](SC)[C@@H](O)[C@@H](O)[C@@H]2O)[C@H](C)Cl)N(C)C1 | inactive |
| O=C(O)C(=O)Nc1cccc(C2=NN=N[N]2)c1 | inactive |
| O=S(=O)(O)CCSSCCS(=O)(=O)O | inactive |
| Cc1ccccc1C(=O)Nc1ccc(C(=O)N2CCCC(O)c3cc(Cl)ccc32)c(C)c1 (stereo not given) | inactive |
| Cc1onc(-c2ccccc2)c1C(=O)N[C@@H]1C(=O)N2[C@@H](C(=O)O)C(C)(C)S[C@@H]12 | inactive |
| Nc1ncn([C@@H]2O[C@H](CO)[C@@H](O)[C@@H]2O)c(=O)n1 | 4690 nM (active) |
| Cc1cnc(Nc2ccc(N3CCN(C)CC3)cc2)nc1Nc1cccc(S(=O)(=O)NC(C)(C)C)c1 | 1180 nM (active) |
| O=[N+]([O-])c1cn2c(n1)OC[C@@H](OCc1ccc(OC(F)(F)F)cc1)C2 | inactive |
| CC(C)C[C@H](NC(=O)[C@@H](NC(=O)c1cccc(-c2ccccc2)n1)[C@@H](C)O)B(O)O | 187 nM (active) |
| CC(C)(O)[C@H]1CC[C@@](C)([C@H]2[C@@H](O)C[C@@]3(C)[C@@H]4C[C@H](O[C@@H]5O[C@H](CO)[C@@H](O)[C@H](O)[C@@H]5O)[C@H]5C(C)(C)[C@@H](O[C@@H]6OC[C@@H](O)[C@H](O)[C@@H]6O)CC[C@@]56C[C@@]46CC[C@]23C)O1 | inactive |
| O=C1CSC(=O)N1C(CCc1ccncc1)COc1ccc(-c2cccc([N+](=O)[O-])c2)cc1 (stereo not given) | 7430 nM (active) |
| C=CC(=O)Nc1cc(NC(=O)c2ccc(C)c(NC(=O)c3ccno3)c2)cc(C(F)(F)F)c1 | 14800 nM (active) |
| CCCCCN=C(N)NN=Cc1c[nH]c2ccc(OC)cc12 | 9350 nM (active) |
| OCC(O)C(O)C(O)CO (stereo not given) | inactive |
| C[C@H](NC(=O)C(C#N)=Cc1cccc(Br)n1)c1ccccc1 | 14800 nM (active) |
